This is an account of results in PubChem BioAssay (NCATS).

Experiment [1] in a line: AP1 Signaling Pathway (AID 357; active = well fitted curve in either direction with a large enough effect, not every such curve was filed as active; also: % is scaled to controls: 0 for no effect and ±100 for the full control effect). Conditions: ME-180 AP-1-bla reporter, EGF-induced, beta-lactamase ratio, 5 h; at 7.69 µM (top of the series) unless noted. A digest of the protocol:
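ME-180 cells with beta-lactamase reporter under AP-1 response element, stimulated with EC50 EGF; compounds tested in titration series, 5 h at 37 °C. CCF4 substrate added 2.5 h at room temperature; 460/530 nm emission ratio gave %activity and AC50.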

Experiment [2] concerns the target Cytochrome P450 1A2 (Homo sapiens) (UniProt P05177). Briefly: p450-cyp1a2 (AID 410; calls by dose curve; also: potency is read from the fitted curve at half-maximal effect;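 as to activity change, negative = inhibition: -100% = full effect of reference inhibitor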). A digest of the protocol:
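Read-out is luminescence from luciferin produced by CYP1A2 demethylation of Luciferin-ME (100uM, at Km). Detection reagent stopped the 60 min NADPH-dependent reaction; signals were normalized to 57 uM furafylline.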

Experiment [3] in a line: NFAT Signaling Pathway (AID 444; active = well fitted curve in either direction with a large enough effect, not every such curve was filed as active;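 also: carbachol stimulus at about its EC50 of 1 µM final; % is scaled to controls: 0 for no effect and ±100 for the full control effect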). To be noted: Jurkat NFAT-bla M1, carbachol, beta-lactamase ratio, 5 h; at 7.69 µM (top of the series) unless noted. A digest of the protocol:
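Jurkat cells with NFAT-driven β-lactamase reporter and co-expressed M1 receptor, stimulated with carbachol (final 1 uM, ~EC50), compound titration, 5 h at 37 °C. CCF4 loaded 1 h at RT; 460/530 nm ratio gave %activity and AC50.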

The nature of experiment [4]: Stat Signaling Pathway (AID 446; active = well fitted curve in either direction with a large enough effect, not every such curve was filed as active;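 also: ME-180 cervical cancer cells given 40 pM IL-6 alongside compound; SIE-controlled beta-lactamase reporter measured as 460/530 nm FRET emission ratio; % is scaled to controls: 0 for no effect and ±100 for the full control effect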). To be noted: ME-180 SIE beta-lactamase reporter, IL-6 stimulated, 5 h; at 7.69 µM (top of the series) unless noted. A digest of the protocol:
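Overnight-plated ME-180 cells bearing a STAT Inducible Element beta-lactamase reporter; 5 h co-exposure to compound and 40 pM IL-6; values normalized to 300 pM IL-6 and 125 nM JAK inhibitor controls.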

Experiment [5] addresses Glucocorticoid receptor (Homo sapiens) (UniProt P04150). Briefly: GR-GFP Redistribution (AID 450;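 active = compounds whose dose series gives a full or clear partial fitted curve of increased nuclear translocation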; also: potency is read from the fitted curve at half-maximal effect). Conditions: U2OS GR-GFP nuclear translocation, laser cytometry, 2 h.
Experiment [6] shares this target. Briefly: GR-EFC Redistribution (AID 451; calls by dose curve; also: potency is read from the fitted curve at half-maximal effect). To be noted: CHO-K1 GR-EFC translocation, beta-gal luminescence, 2 h. A digest of the protocol:
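CHO-K1 cells expressing nuclear EA and GR-ED fragments of b-gal; compounds titrated up to 46 uM final, 2 h at 37 C. GR nuclear translocation read as complemented b-gal luminescence after 1 h RT detection.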

Experiment [7] concerns the target 3',5'-cyclic-AMP phosphodiesterase 4B (Homo sapiens) (UniProt Q07343). The experiment is described as follows: qHTS Assay for Inhibitors of PDE-IV (AID 607; active = well fitted activation curve with a large enough effect in the main read-out, with a control signal flat, not every such curve was filed as active; also: % of control where 0% means no effect). A digest of the protocol:
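Live HEK293 cells with a modified cyclic nucleotide-gated (CNG) channel report intracellular cAMP via membrane-potential dye fluorescence (ex 535/em 590 nm). Endogenous PDE-IV was targeted. Compounds were tested at up to 22.9 uM final; RO 20-1724 100 uM served as control.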
(In qHTS, concentration-response curves come from the screen itself.)

In experiment [8] the target is Cytochrome P450 3A4 (Homo sapiens) (UniProt P08684). Briefly: qHTS Assay for Activators of Cytochrome P450 3A4 (AID 885). Also: nearly all actives have a fitted effect of over 65% in size. A digest of the protocol: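 Using 20nM recombinant human CYP3A4 in potassium phosphate (200mM), substrate Luciferin-PPXE at 25uM, luminescent luciferin detection followed a 60-min RT NADPH reaction; data scaled to 57 uM ketoconazole.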
Chain of Cytochrome P450 3A4 (Homo sapiens) (P08684 whole entry, looked up): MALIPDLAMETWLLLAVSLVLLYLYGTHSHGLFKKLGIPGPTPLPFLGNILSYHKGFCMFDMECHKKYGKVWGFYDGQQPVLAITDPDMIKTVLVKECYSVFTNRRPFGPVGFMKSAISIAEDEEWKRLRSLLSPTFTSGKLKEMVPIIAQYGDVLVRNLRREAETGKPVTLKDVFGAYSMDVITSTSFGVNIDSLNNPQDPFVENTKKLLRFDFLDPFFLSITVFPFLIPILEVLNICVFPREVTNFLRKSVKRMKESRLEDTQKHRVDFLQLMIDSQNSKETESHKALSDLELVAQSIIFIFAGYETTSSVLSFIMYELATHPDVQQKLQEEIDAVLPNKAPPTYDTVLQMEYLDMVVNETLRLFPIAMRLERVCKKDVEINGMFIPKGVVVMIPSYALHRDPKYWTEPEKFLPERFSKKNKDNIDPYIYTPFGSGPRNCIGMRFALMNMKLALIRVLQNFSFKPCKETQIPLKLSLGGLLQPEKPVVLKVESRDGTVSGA
Experiment [9] is described as follows: qHTS Assay for Identification of Small Molecule Antagonists for NFkB Signaling Pathway (AID 895; active = well fitted inhibition curve with a large enough effect in the signal ratio, with a control signal flat, not every such curve was filed as active; the % refers to the signal ratio; also: % is scaled to controls: 0 for no effect and ±100 for the full control effect). A digest of the protocol: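 ME-180 NFkB-bla cells (beta-lactamase under NFkB response element), plated overnight, treated with compound then 10 pM TNF alpha (about EC50) for 5 hrs at 37 C. LiveBLAzer FRET read at 460/530 nm emission, 405 nm excitation.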
Experiment [10] can be described thus: qHTS Assay for Identification of Small Molecule Agonists for Thrombopoietin (TPO) Signaling Pathway (AID 917). Also: % is scaled to controls: 0 for no effect and ±100 for the full control effect. A digest of the protocol:
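Stimulation at the TPO EC50 (26 pM final) was used to detect activators. Ba/F3 mouse cells bearing human TPO receptor and a luciferase reporter under the Glycoprotein IIb promoter were exposed to compounds for 24 hrs at 37 C.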

Experiment [11] deals with Muscarinic acetylcholine receptor M1 (Rattus norvegicus) (UniProt P08482). The experiment is described as follows: qHTS Assay for Antagonists of Acetylcholine Muscarinic M1 Receptor: Kinetic Measurement of Intracellular Calcium Response (AID 943).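 Also: Fluo-4 calcium signal as peak divided by basal fluorescence over 4 min; nearly all actives have a fitted effect of over 75% in size.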 A digest of the protocol: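 Quantitative HTS in CHO-M1 (rat receptor) cells: 10 min compound exposure ahead of 100 nM carbachol, Fluo-4 fluorescence followed 4 min, value expressed as peak-to-basal ratio.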
Chain of Muscarinic acetylcholine receptor M1 (Rattus norvegicus) (P08482 whole entry, looked up): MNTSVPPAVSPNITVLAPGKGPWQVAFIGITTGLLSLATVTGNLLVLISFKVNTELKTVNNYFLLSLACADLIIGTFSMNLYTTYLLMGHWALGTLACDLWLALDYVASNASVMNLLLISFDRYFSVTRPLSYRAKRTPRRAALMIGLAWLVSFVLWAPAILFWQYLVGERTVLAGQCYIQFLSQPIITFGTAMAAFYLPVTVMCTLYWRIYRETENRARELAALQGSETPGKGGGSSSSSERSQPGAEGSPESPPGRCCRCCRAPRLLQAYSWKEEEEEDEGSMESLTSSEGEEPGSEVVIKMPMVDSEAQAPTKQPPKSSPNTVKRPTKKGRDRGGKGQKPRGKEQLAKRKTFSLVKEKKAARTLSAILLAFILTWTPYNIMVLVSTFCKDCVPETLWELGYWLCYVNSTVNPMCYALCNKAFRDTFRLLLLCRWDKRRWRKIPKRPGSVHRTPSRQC

Experiment [12] concerns the target Pyruvate kinase (Leishmania mexicana) (UniProt Q27686). The experiment is described as follows: qHTS Validation Assay for Inhibitors of Leishmania Mexicana Pyruvate Kinase (AID 945).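 Also: 0% = DMSO only neutral control wells.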 A digest of the protocol: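 Eight-point qHTS titrations; enzyme 0.2 nM LmPYK (E451W mutant); substrates 0.5 mM PEP, 0.1 mM ADP; 7 mM MgCl2; 1 h room temperature; PKLight luminescence normalized to neutral control.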

For experiment [13], the target named is Pyruvate kinase PKM (Homo sapiens) (UniProt P14618). The experiment is described as follows: qHTS Assay for Activators of Human Muscle Pyruvate Kinase (AID 954; active = well fitted curve in the direction sought with a large enough effect, not every such curve was filed as active;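 also: 0% = uninhibited enzyme and -100% = no enzyme or full thiadiazolimine inhibition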). A digest of the protocol:
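Screening used highly purified human pyruvate kinase M2 under submaximal activity, with PEP at its Km and ADP below Km. After an hour at room temperature, ATP was read by luciferase luminescence.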

The target of experiment [14] is Alpha-galactosidase A (Homo sapiens) (UniProt P06280). Briefly: Counterscreen for Glucocerebrosidase Inhibitors: qHTS Assay for Human alpha-Galactosidase at pH 4.5 (AID 992). Also: 0% is about no effect. A digest of the protocol:
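Each compound is preincubated briefly with 2 nM enzyme before substrate addition (80 uM); plates then sit 20 min at ambient temperature, are quenched with 1M NaOH/1M glycine, and read fluorometrically.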
Background: Counterscreens check selectivity or assay interference.

Experiment [15] deals with alpha-glucosidase (Oryza sativa, rice) (UniProt Q653V4). The experiment is described as follows: Counterscreen for Glucocerebrosidase Inhibitors: qHTS Assay for Rice alpha-Glucosidase at pH 5.0 (AID 997).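 Also: 0% = full activity with enzyme and -100% = basal without enzyme.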 A digest of the protocol: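 Endpoint fluorogenic assay at pH 5.0: compounds (0.7 nM to 77 uM) titrated against 4 nM rice enzyme and 400 uM 4-MU-alpha-glucoside for 20 min at room temperature; NaOH/glycine stop, read ex 365/em 440 nm, Hill-fitted AC50.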

The target in experiment [16] is Mitogen-activated protein kinase 10 (Mus musculus) (UniProt Q61831). Briefly: JNK3 AlphaScreen Assay (AID 530; active = well fitted curve in either direction with a large enough effect, not every such curve was filed as active). A digest of the protocol: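 HepG2 lysate (IL-1b/TNFa pre-activated) + biotin-GST-cJun 1-79 + anti-pSer73 cJun; cpd titration, 15 min RT; ATP 10 uM start; Tris pH 7.6, MgCl2, DTT, vanadate; beads in EDTA buffer; AlphaScreen.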
For orientation: Alpha assays give light when donor and acceptor beads are brought close together.

Experiment [17] addresses Muscarinic acetylcholine receptor M1 (Rattus norvegicus) (UniProt P08482). Briefly: qHTS Assay for Antagonists of Acetylcholine Muscarinic M1 Receptor: Measurement of IP-One Response (AID 944). Also: nearly all actives have a fitted effect of over 75% in size. A digest of the protocol:
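Antagonism was measured as loss of carbachol-driven (EC80) IP1 accumulation in CHO cells carrying rat M1, using a homogeneous IP-One TR-FRET kit read at 620 and 665 nm.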

Unmarked numbers belong to inactive results. Results filed as inconclusive are left out. Activity calls are given as the source filed them. Unless noted, calls follow the shape of the dose curve; as a rule, active = well fitted curve in the direction sought with a large enough effect; inconclusive = small, poorly fitted or top-dose-only effect, or another doubt; inactive = no such curve, though single readings can be large; an effect the other way counts as inactive or inconclusive. Bounds are passed on as bounds.

Chain of Pyruvate kinase (Leishmania mexicana) (Q27686 2-499 E452W): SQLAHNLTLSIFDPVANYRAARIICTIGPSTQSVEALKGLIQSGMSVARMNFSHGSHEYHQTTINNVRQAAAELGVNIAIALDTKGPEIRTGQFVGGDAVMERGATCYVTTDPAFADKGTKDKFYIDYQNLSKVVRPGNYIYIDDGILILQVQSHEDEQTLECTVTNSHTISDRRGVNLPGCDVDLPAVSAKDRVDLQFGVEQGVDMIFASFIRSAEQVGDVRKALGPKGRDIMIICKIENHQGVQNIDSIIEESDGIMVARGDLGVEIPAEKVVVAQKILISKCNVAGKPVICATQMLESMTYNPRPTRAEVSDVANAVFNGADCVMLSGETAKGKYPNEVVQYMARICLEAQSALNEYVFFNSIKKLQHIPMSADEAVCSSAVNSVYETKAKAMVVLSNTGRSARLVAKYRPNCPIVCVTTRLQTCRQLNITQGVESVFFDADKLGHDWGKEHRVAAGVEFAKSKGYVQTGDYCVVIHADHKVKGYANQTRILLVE
Chain of Glucocorticoid receptor (Homo sapiens) (P04150 whole entry, looked up): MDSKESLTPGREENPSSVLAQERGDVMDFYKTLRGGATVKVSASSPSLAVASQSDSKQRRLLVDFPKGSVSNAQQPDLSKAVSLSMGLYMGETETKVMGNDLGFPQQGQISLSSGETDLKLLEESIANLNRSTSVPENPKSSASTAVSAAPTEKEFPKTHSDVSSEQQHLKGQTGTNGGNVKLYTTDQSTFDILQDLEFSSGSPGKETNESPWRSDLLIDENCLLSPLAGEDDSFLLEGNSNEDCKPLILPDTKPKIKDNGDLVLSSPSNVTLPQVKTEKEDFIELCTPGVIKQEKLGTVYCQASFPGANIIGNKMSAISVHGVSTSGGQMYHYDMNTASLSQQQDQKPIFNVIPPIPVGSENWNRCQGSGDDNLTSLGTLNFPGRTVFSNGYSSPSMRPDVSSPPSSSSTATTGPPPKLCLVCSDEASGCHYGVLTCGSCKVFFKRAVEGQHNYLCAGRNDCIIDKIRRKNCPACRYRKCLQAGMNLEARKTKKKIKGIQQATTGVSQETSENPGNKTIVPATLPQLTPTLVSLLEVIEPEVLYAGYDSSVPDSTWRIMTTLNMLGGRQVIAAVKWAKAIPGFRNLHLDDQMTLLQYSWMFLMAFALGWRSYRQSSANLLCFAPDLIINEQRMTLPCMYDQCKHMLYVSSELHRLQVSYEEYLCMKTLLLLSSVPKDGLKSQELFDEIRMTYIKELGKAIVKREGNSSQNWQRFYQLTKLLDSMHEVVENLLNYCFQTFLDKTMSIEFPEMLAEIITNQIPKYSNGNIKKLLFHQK
Chain of Pyruvate kinase PKM (Homo sapiens) (P14618 whole entry, looked up): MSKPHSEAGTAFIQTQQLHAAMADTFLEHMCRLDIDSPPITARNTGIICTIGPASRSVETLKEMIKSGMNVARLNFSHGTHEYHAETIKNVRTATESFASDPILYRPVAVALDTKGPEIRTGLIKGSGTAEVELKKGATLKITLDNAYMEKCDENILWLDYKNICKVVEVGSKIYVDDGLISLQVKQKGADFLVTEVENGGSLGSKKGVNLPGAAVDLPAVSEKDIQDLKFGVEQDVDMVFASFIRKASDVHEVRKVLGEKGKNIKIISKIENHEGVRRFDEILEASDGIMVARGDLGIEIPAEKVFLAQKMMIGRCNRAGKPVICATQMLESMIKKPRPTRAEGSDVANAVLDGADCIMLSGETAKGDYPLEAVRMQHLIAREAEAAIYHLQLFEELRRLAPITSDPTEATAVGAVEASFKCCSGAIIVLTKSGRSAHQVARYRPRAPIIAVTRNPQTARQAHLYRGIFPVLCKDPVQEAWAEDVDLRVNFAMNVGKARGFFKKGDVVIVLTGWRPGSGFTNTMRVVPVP
Chain of 3',5'-cyclic-AMP phosphodiesterase 4B (Homo sapiens) (Q07343 whole entry, looked up): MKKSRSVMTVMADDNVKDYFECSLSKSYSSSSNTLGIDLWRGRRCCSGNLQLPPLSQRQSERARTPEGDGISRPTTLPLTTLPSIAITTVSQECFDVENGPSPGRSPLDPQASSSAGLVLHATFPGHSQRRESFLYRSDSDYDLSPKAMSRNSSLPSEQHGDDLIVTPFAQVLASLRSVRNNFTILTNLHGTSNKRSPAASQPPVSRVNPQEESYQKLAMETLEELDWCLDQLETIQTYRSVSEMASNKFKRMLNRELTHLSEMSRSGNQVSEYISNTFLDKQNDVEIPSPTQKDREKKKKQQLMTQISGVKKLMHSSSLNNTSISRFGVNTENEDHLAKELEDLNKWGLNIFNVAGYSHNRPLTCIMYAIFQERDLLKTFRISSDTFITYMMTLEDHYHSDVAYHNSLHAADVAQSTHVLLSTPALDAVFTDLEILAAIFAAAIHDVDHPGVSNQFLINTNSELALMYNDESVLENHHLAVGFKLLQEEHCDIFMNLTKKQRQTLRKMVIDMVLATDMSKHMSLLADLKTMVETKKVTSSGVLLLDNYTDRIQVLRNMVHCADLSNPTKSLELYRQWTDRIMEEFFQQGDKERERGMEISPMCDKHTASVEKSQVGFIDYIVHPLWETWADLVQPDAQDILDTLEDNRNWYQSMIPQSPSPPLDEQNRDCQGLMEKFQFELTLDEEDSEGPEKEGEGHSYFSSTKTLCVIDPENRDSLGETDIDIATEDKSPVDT
Chain of Alpha-galactosidase A (Homo sapiens) (P06280 whole entry, looked up): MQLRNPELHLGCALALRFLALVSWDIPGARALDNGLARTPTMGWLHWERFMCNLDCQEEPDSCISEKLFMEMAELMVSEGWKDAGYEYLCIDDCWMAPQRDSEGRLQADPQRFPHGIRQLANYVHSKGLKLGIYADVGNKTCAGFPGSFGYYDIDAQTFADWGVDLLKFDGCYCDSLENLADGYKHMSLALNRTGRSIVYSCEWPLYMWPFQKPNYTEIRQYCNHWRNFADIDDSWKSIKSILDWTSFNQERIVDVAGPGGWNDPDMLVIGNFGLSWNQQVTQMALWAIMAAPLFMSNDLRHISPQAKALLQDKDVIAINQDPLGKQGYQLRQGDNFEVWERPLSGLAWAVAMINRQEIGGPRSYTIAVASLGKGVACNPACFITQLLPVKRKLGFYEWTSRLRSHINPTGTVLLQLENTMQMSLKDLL
Chain of Cytochrome P450 1A2 (Homo sapiens) (P05177 whole entry, looked up): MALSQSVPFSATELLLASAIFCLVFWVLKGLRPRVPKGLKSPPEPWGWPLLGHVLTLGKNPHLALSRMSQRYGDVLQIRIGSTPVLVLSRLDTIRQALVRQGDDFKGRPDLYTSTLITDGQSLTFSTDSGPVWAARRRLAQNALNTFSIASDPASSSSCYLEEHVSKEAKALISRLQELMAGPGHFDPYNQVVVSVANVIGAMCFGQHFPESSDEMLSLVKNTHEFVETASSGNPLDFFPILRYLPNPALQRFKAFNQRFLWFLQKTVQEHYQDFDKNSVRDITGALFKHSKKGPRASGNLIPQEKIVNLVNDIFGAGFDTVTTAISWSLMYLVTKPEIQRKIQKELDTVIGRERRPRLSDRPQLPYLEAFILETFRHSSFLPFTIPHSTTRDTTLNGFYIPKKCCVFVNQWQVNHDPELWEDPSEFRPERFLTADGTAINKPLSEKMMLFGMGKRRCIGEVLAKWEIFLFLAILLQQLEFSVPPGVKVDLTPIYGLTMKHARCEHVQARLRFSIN

Turning to `C[C@]12CC[C@H](O)C[C@@H]1CC[C@H]1[C@H]2CC[C@]2(C)[C@H](C(=O)CO)CC[C@@H]12`, the activity change, negative = inhibition is 0.537% [at 38 µM] in [1] and 0.826% [at 38 µM] in experiment [3]. The Potency was 25.1 µM (active) in [2], > 46 µM in [5] and > 46 µM in experiment [6]. Moreover, the activity, negative = inhibition in experiment [4] was 11.8% [at 38 µM]. Moreover, the outcome in experiment [7], in [10], in [12], in experiment [13], in experiment [14] and in [15] was inactive. For the same compound, the Potency entry in experiment [8], in experiment [9] and in experiment [11] was “inactive” each time.
`N[C@H](CCl)C(=O)O`: the activity change, negative = inhibition in experiment [1] is 0.76% [at 38 µM]; in experiment [3] it was 14.9% [at 38 µM]. In addition, the Potency entry in experiment [2], in [16] and in experiment [11] was “inactive” throughout. For the same compound, in experiment [4], the activity, negative = inhibition was -9.55% [at 38 µM]. The Potency in [5] and in experiment [6] was > 46 µM throughout. Further, the compound was called inactive in [7], in experiment [10], in [12], in experiment [13], in experiment [14] and in experiment [15].
With `COC(=O)[C@H](N)CCCN=C(N)N[N+](=O)[O-]`, the results for the activity change, negative = inhibition in [1] and in [3] were -2.03% [at 38 µM] and 13% [at 38 µM], respectively. Also, the Potency result in experiment [2], in experiment [16], in [9] and in experiment [17] was “inactive” in each case. Moreover, in experiment [4], the activity, negative = inhibition was 3% [at 38 µM]. The Potency in experiment [5] and in experiment [6] was > 46 µM in each case. The compound was classed as inactive in experiment [7], in experiment [10], in experiment [12], in [13], in experiment [14] and in experiment [15].
